An excerpt weighted towards active compounds, which were near 4.5% of everything screened.
PfHsp40 rescue: restores yeast growth despite PfHsp40 toxicity; AID 504582; S. cerevisiae expressing PfHsp40, growth rescue, ATP luminescence; actives 0.68% (n = 340,000); growth rescue, % at 12.5 µM; in the data active = growth rescue above about 28%, passing the limit was not always enough;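 also: yeast W303a lacking pdr1 and pdr3 grown in galactose medium; growth measured after three days at 30 °C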
PrPC surface inh: reduces human prion protein on the cell surface | P04156 | cell surface PrPC, TR-FRET read-out | inhibition, % at 13.8 µM | actives 0.43% (n = 370,000); in the data active = inhibition above about 24%
PrP UTR inh: inhibition of PrP 5' UTR reporter expression; inhibition, % (no concentration beside the values); cell-based PrP 5' UTR mRNA reporter, plate reader; actives 0.35% (n = 340,000); in the data active = inhibition above about 52%
GDH-TPI counter-1: counter-screen for M. tuberculosis FBA inhibitors: GDH-TPI coupled enzymes; inhibition, % at 4.8 µM; GDH-TPI coupled enzyme counterscreen, NADH absorbance; actives 1.2% (n = 360,000); in the data active = inhibition above about 30%
BJeLR lethal: BJeLR cell viability loss; BJeLR (HRASV12) viability, CellTiter-Glo ATP luminescence, 48 h; inhibition, % (no concentration beside the values); actives 0.17% (n = 300,000); AID 1554; in the data active = inhibition above about 50%
FBA Mtb inh: inhibits M. tuberculosis FBA enzyme; purified M. tuberculosis FBA, fluorescence read-out; actives 2.3% (n = 360,000); P9WQA3; inhibition, % at 1 µM
Target sequence (P9WQA3 whole entry, looked up): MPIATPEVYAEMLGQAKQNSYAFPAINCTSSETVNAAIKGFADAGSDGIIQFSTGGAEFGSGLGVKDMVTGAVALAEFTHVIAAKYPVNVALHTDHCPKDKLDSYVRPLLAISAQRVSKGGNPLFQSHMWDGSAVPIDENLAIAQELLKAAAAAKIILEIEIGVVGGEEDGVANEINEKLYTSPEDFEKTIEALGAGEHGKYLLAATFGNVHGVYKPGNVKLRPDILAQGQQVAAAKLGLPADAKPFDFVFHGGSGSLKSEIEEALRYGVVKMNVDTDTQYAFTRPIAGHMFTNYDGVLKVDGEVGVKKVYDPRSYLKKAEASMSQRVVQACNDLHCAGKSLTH
Mtb FBA confirm: confirmation of M. tuberculosis fructose-bisphosphate aldolase inhibitors; shares compounds with FBA Mtb inh; inhibition, % at 1 µM; purified M. tuberculosis FBA, fluorescence read-out; actives 78% (n = 5,600)
GDH-TPI counter-2: GDH-TPI inhibition counter-screen for FBA inhibitors | shares compounds with FBA Mtb inh | GDH-TPI coupled enzyme counterscreen, fluorescence | inhibition, % at 1 µM | actives 81% (n = 5,600) | AID 652141; in the data active = inhibition above about 10%
GDH-TPI DR: GDH-TPI dose response counter-screen for Mtb FBA. shares compounds with FBA Mtb inh. GDH-TPI coupled enzyme assay, fluorescence, artifact counterscreen. IC50, µM. actives 79% (n = 170). AID 652145; call rule not given here
Large screens that a line does not name were inactive (follow-up assays come after a bar, where shown). Rule as the data show it, unless noted: active = inhibition above about 27%; inactive = the rest.

Cc1ccccc1N1C(N)=NC(N)=NC1(C)C	FBA Mtb inh 76 | Mtb FBA confirm active | GDH-TPI counter-2 active
CC(=O)Nc1ccc(N2C(=O)CC(c3ccccc3)CC2=O)cc1	none
CCn1cc(C(=O)NC(C)C)c(=O)c2cc(F)c(N3CCN(C(=O)c4ccco4)CC3)cc21	FBA Mtb inh 55 | Mtb FBA confirm 100 | GDH-TPI counter-2 70
CCOc1ccc2nc(COC(=O)c3cccc([N+](=O)[O-])c3)c(C(C)=O)[n+]([O-])c2c1	none (no result: PfHsp40 rescue, PrP UTR inh)
O=C(Nc1ccc(Cl)cn1)c1cc2c(s1)-c1ccccc1OC2	FBA Mtb inh 47 | Mtb FBA confirm inactive | GDH-TPI counter-2 20
CN(CCc1ccccc1)C(=O)c1ccc(NC(=O)Cc2ccc(NC(=O)C3CCCN(C(=O)CCc4ccccc4)C3)cc2)cc1 (stereo not given)	none (no result: BJeLR lethal)
COc1ccc(-c2nc(CCl)cs2)cc1	none
COc1ccc(-c2oc3ncnc(NCCCN4CCOCC4)c3c2-c2ccc(OC)cc2)cc1	FBA Mtb inh 108.2 | Mtb FBA confirm active | GDH-TPI counter-2 active
O=C(C1CCC1)n1ccc2ccc(-c3ccc4ccn(Cc5ccccc5)c4c3)cc21	none (no result: PfHsp40 rescue, PrP UTR inh, GDH-TPI counter-1, BJeLR lethal, FBA Mtb inh)
CCCOC(=O)c1ccc(Oc2coc3c(CN(CC)CC)c(O)ccc3c2=O)cc1	FBA Mtb inh 55.2 | Mtb FBA confirm inactive | GDH-TPI counter-2 12.3
O=C1C=C(c2ccc3c(c2)oc2ccccc23)C[C@@H](c2ccc3c(c2)OCO3)C1	none (no result: BJeLR lethal)
COc1cccc(N2CCN(CC(=O)N(C)Cc3ccccc3Cl)CC2)c1	none (no result: PfHsp40 rescue, PrP UTR inh, GDH-TPI counter-1, BJeLR lethal, FBA Mtb inh)
COc1ccc(-c2cc(-c3nnc4sc(Cc5cccs5)nn34)[nH]n2)cc1	none (no result: PfHsp40 rescue, PrP UTR inh, GDH-TPI counter-1, BJeLR lethal, FBA Mtb inh)
N#CCC(=O)N/N=C/c1ccc(N2N=C(c3ccccc3)CC2c2ccccc2)cc1 (stereo not given)	FBA Mtb inh 84.7 | Mtb FBA confirm inactive | GDH-TPI counter-2 inactive | GDH-TPI DR 0.285
COc1ccc2cc(-c3nc4ccccc4n3C)c(=O)oc2c1	GDH-TPI counter-1 39, FBA Mtb inh 59 | Mtb FBA confirm 198 | GDH-TPI counter-2 active
COc1ccc(-c2coc3cc(O)ccc3c2=O)cc1	FBA Mtb inh 35 | Mtb FBA confirm 121 | GDH-TPI counter-2 94
Cn1c(SCc2cccc(C#N)c2)nc2ccccc2c1=O	FBA Mtb inh 29 | Mtb FBA confirm inactive | GDH-TPI counter-2 inactive
O=C(NCCCc1ccccc1)O[C@@H]1CC[C@@]23CCCN2C(=O)CCC[C@H]3C1	none (no result: PfHsp40 rescue, PrP UTR inh, GDH-TPI counter-1, BJeLR lethal, FBA Mtb inh)
Cc1ccc2c(c1)C(CS(=O)(=O)NCc1ccccc1)NC2 (stereo not given)	none (no result: PfHsp40 rescue, PrP UTR inh, GDH-TPI counter-1, BJeLR lethal, FBA Mtb inh)
OCCCNc1cc(-c2ccccc2)nc2cc(-c3ccc(F)cc3)nn12	FBA Mtb inh 58.9 | Mtb FBA confirm 102.0 | GDH-TPI counter-2 77.5
S=c1[nH]c(-c2ccccc2)cn1/N=C/c1cccc2ccccc12	FBA Mtb inh 32.8 | Mtb FBA confirm inactive | GDH-TPI counter-2 inactive | GDH-TPI DR inactive
CC(C)CCNc1nc2c(cc1C#N)COC(C)(C)C2	FBA Mtb inh 64.5 | Mtb FBA confirm 192.3 | GDH-TPI counter-2 159.3
CC1(C)Oc2cc3oc(=O)ccc3cc2C[C@@H]1O	FBA Mtb inh 64.8 (no result: BJeLR lethal) | Mtb FBA confirm 104.8 | GDH-TPI counter-2 106.9
O=C1NC(C2CC3C=CC2C3)Nc2ccccc21 (stereo not given)	FBA Mtb inh 63.1 (no result: PfHsp40 rescue, PrP UTR inh, BJeLR lethal) | Mtb FBA confirm active | GDH-TPI counter-2 172.1
COc1cccc(CNC(=S)Nc2ccc3c(c2)c(=O)n(C)n3Cc2ccccc2)c1	FBA Mtb inh 56 (no result: PfHsp40 rescue, PrP UTR inh, BJeLR lethal) | Mtb FBA confirm 68 | GDH-TPI counter-2 44
c1ccc(Nc2nc3ccccc3n3cnnc23)cc1	none
CCn1cc(C(=O)NCc2ccccc2)c(=O)c2cc(F)c(N3CCN(C(=O)c4ccco4)CC3)cc21	none
O=C1CC(c2ccccc2)n2nc(N3C(=O)CCC3=O)nc2N1 (stereo not given)	none
CC(=O)Nc1ccc(C2=NN(c3ccccc3)C(c3ccccc3)C2)cc1 (stereo not given)	FBA Mtb inh 105.2 | Mtb FBA confirm 41.6 | GDH-TPI counter-2 33.3
COC(=O)c1ccc2[nH]c(C)cc(=O)c2c1	FBA Mtb inh 33.7 | Mtb FBA confirm 95.3 | GDH-TPI counter-2 84.5
c1ccc(C2CC(c3cccs3)=NN2c2ccccc2)cc1 (stereo not given)	FBA Mtb inh 87 | Mtb FBA confirm 171 | GDH-TPI counter-2 119
COc1ccc(CCNc2oc(COc3ccccc3F)nc2C#N)cc1	none
CCc1cc(=O)oc2c(C)c(OC(C)C(=O)NCCCn3ccnc3)ccc12 (stereo not given)	FBA Mtb inh 66 | Mtb FBA confirm 77 | GDH-TPI counter-2 68
CCOC(=O)c1cc(-c2ccc(/C=C3/C(=O)N(c4ccc(C(=O)O)cc4)N=C3C)o2)ccc1Cl	none
COc1ccc(-c2ccc(S(=O)(=O)N3CCOCC3)cc2)cc1	FBA Mtb inh 44.5 (no result: PrPC surface inh) | Mtb FBA confirm 74.8 | GDH-TPI counter-2 48.1
COC(=O)Nc1c(-c2ccccc2)nc2ccc(C)cn12	FBA Mtb inh 64.9 | Mtb FBA confirm 120.3 | GDH-TPI counter-2 115.9
COc1ccc2nc3c(cc2c1)c(NC(=O)C1CCCO1)nn3CC(C)C (stereo not given)	FBA Mtb inh 39 | Mtb FBA confirm inactive | GDH-TPI counter-2 inactive
Clc1ccc(C=Cc2ccccn2)cc1	none (no result: BJeLR lethal)
O=C(Nc1ccc(-c2nc3cccnc3s2)cc1)c1ccc(Br)o1	none
COc1ccc(CCNC(=O)c2ccc3c(c2)OCCO3)cc1	none
CC(C)(C)NC(=O)CN(C(=O)C(=O)Nc1ccc2c(c1)OCCO2)C(C)(C)C	none
C/C=C(/C)C(=O)O[C@@H]([C@H](O)c1cc2ccc(=O)oc2cc1OC)C(C)(C)O[C@@H]1O[C@H](CO)[C@@H](O)[C@H](O)[C@H]1O	FBA Mtb inh 58.8 (no result: BJeLR lethal) | Mtb FBA confirm 161.1 | GDH-TPI counter-2 146.4
CS(=O)(=O)c1ccc2nc(NC(=O)c3cc([N+](=O)[O-])cc([N+](=O)[O-])c3)sc2c1	none
CC(=O)c1c(C)[nH]c(C(=O)OCC(=O)Nc2sc3c(c2C#N)CCC(C)C3)c1C (stereo not given)	none (no result: GDH-TPI counter-1, FBA Mtb inh)
CNc1ccccc1C(=O)OCC(=O)N1CCc2ccccc2C1	FBA Mtb inh 63.1 (no result: PfHsp40 rescue, PrP UTR inh, BJeLR lethal) | Mtb FBA confirm inactive | GDH-TPI counter-2 inactive
O=C(Nc1nc2ccccc2[nH]1)c1ccc(F)cc1	none
CCCCC(SCC(=O)Nc1ccccc1)C(=O)O (stereo not given)	FBA Mtb inh 67.0 | Mtb FBA confirm 185.8 | GDH-TPI counter-2 160.0
CN1c2ccccc2N(C)C1(C)c1cccc2ccccc12	none
Cc1ccc(F)cc1NC(=O)CCNC(=O)c1ccc([N+](=O)[O-])cc1	FBA Mtb inh 37.4 | Mtb FBA confirm 162.9 | GDH-TPI counter-2 124.2
COc1cc(C(=O)NNC(=O)c2cc(C)[nH]n2)cc(OC)c1OC	none (no result: PfHsp40 rescue)
Cc1cc(=O)oc2cc(OCc3ccc(C(=O)N4CCN(c5ccccc5)CC4)cc3)ccc12	FBA Mtb inh 43.5 | Mtb FBA confirm 121.5 | GDH-TPI counter-2 88.8
